Results from PubChem BioAssay.
Where “and” joins values, the source holds several entries; their conditions need not be identical. Equal entries are not always repeated. Calls of active or inactive are those of the source.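 How the source made its calls: active means luciferase signal above three times the same-plate solvent-only control wells; inactive means the rest.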

Tested on: not listed separately
Test: viability loss with induced miR-34 in A549 – imaging, A549 dox-inducible miR-34, nuclei and caspase counts, primary screen (AID 1347080)
Conditions: A549 miR-34 inducible, Hoechst nuclei count, 48 h; measured here: total cells with miR-34 induction; stronger effect = lower value
CC(CO)NC(=O)C1C=C2c3cccc4[nH]cc(c34)C[C@H]2N(C)C1 (stereo partly drawn) showed a cell count of 11100.
In the case of C[C@]12CCC(=O)C=C1C=CC1C2CC[C@@]2(C)C1CC[C@@]2(O)CCC(=O)O (stereo partly drawn), the cell count is reported as 12000.
With CN1C2C[C@H](OC(=O)[C@H](CO)c3ccccc3)C[C@H]1[C@@H](O)C2 the cell count was 8730.
For Oc1ccc2c3c1OC1[C@@H](O)CC[C@@]4(O)[C@@H](C2)N(CC2CCC2)CC[C@]314 (stereo partly drawn), the cell count was 12000.
Compound C=C[C@H]1CN2CC[C@H]1C[C@@H]2[C@H](O)c1ccnc2ccccc12 has a cell count of 12200.

Same assay, conditions: A549 miR-34 inducible, Hoechst nuclei count, 48 h; measured here: total cells without miR-34 induction
In the case of O=C1CC[C@@]2(O)[C@H]3Cc4ccc(O)c5c4C2(CCN3CC2CC2)[C@H]1O5, the cell count is reported as 13400.
With C=C[C@H]1CN2CC[C@H]1C[C@@H]2[C@@H](OC(=O)OCC)c1ccnc2ccc(OC)cc12 the cell count was 11800.
In the case of COc1cccc([C@]2(O)CCCC[C@H]2CN(C)C)c1, the cell count is reported as 12900.
NC1C[C@H]1c1ccccc1 (stereo partly drawn) showed a cell count of 12900.
For C[C@@H]1O[C@@H](O[C@H]2C[C@@H](O)[C@]3(CO)C4C(CC[C@]3(O)C2)[C@@]2(O)CC[C@H](C3=CC(=O)OC3)[C@@]2(C)C[C@H]4O)[C@H](O)[C@H](O)[C@H]1O (stereo partly drawn), the cell count was 364.
CC(C)C[C@@H](CN)CC(=O)O gave a cell count of 13200.
Work on CC1[C@H](C)OC(=O)CC(O)CC(O)CC(O)CCC(O)C(O)C[C@]2(O)CC(O)C(C(=O)O)C(CC(OC3O[C@H](C)[C@@H](O)[C@H](N)[C@@H]3O)/C=C/C=C/C=C/C=C/CC/C=C/C=C/[C@H](C)[C@H]1O)O2 (stereo partly drawn) yielded a cell count of 13400.
In the case of C[N+](C)(C)CC(=O)[O-], the cell count is reported as 13200.
C#CC1(O)CCC2C3CCC4=CC(=O)CCC4(C)C3CCC21C (stereo not drawn) gave a cell count of 11100.
For CCC(=O)O[C@H]1CCC2C3CCC4=CC(=O)CC[C@]4(C)C3CC[C@@]21C (stereo partly drawn), the cell count was 11300.
With CCN1C[C@@]2(COC)C3[C@@H](OC)[C@H]4[C@@H]1[C@]3(C(OC)C[C@H]2O)C1C[C@@]2(O)[C@H](OC(=O)c3ccccc3)C1[C@]4(OC(C)=O)[C@@H](O)[C@@H]2OC (stereo partly drawn) the cell count was 12600.
With C=CCN1CC[C@]23c4c5ccc(O)c4OC2C(=O)CC[C@@]3(O)[C@H]1C5 (stereo partly drawn) the cell count was 12800.
With C=C1CC2C(CC[C@]3(C)C(=O)CCC23)[C@@]2(C)C=CC(=O)C=C12 (stereo partly drawn) the cell count was 9630 and 11200.
Work on CC(CO)NC(=O)C1C=C2c3cccc4[nH]cc(c34)C[C@H]2N(C)C1 (stereo partly drawn) yielded a cell count of 12400.
With C[C@]12CCC(=O)C=C1C=CC1C2CC[C@@]2(C)C1CC[C@@]2(O)CCC(=O)O (stereo partly drawn) the cell count was 13100.
CN1C2C[C@H](OC(=O)[C@H](CO)c3ccccc3)C[C@H]1[C@@H](O)C2 gave a cell count of 9620.
For Oc1ccc2c3c1OC1[C@@H](O)CC[C@@]4(O)[C@@H](C2)N(CC2CCC2)CC[C@]314 (stereo partly drawn), the cell count was 13500.
Work on C=C[C@H]1CN2CC[C@H]1C[C@@H]2[C@H](O)c1ccnc2ccccc12 yielded a cell count of 13100.

Biological target: Mitogen-activated protein kinase 7 (Homo sapiens) (UniProt Q13164)
Sequence (Q13164 whole entry, looked up, the tested form may be a part): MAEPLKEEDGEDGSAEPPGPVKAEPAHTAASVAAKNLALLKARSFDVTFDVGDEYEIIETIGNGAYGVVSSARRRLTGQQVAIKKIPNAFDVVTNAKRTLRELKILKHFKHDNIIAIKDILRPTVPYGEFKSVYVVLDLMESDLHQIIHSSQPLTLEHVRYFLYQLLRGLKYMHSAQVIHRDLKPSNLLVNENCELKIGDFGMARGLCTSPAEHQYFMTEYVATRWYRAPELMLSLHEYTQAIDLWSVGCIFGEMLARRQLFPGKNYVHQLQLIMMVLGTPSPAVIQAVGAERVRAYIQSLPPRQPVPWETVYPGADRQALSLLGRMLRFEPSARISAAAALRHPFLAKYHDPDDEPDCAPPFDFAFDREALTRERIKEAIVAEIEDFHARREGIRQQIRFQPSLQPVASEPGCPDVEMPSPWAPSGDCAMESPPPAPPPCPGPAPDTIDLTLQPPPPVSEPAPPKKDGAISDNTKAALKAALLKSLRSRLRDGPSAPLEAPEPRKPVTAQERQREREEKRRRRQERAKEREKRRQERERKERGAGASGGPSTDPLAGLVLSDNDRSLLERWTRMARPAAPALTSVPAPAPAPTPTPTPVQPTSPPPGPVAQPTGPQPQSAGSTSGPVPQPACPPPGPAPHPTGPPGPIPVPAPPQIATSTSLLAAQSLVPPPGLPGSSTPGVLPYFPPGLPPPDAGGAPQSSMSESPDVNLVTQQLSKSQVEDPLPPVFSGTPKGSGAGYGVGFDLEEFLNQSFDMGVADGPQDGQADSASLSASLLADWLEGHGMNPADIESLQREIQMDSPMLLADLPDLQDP
Test: Gal4-ERK5 driven luciferase induction – cell-based, HTS, primary screen (AID 1508626);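 further: luciferase driven by Gal4-ERK5 fusion binding five Gal4 sites before minimal TATA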
Conditions: HeLa Gal4-ERK5 transactivation, 18 h, at 5 µM, stronger effect = higher value
For CC(=O)O[C@H]1C[C@@H](OC(C)=O)C(C)(C)C2C[C@@H](OC(C)=O)[C@]3(C)C(CC[C@@]4(C)[C@H](c5ccoc5)C(=O)[C@H]5O[C@]543)[C@]21C (stereo partly drawn), the luciferase signal was 132 AU (active).
For CNC(C)[C@H](O)c1ccccc1 (stereo partly drawn), the luciferase signal was 52 AU (inactive).
In the case of O=C1C=CC(=O)c2ccccc21, the luciferase signal is reported as 388 AU (active).
With CC1=CC(=O)c2c(O)cccc2C1=O the luciferase signal was 276 AU (active).
For C=C(C)C1Cc2c(ccc3c(=O)c4c(oc23)COc2cc(OC)c(OC)cc2-4)O1 (stereo not drawn), the luciferase signal was 56 AU (inactive).
In the case of O=C(NC(=O)c1c(F)cccc1F)Nc1ccc(Cl)cc1, the luciferase signal is reported as 32 AU (inactive).
With C[C@]12CCC(=O)C=C1C=CC1C2CC[C@@]2(C)C1CC[C@@]2(O)CCC(=O)O (stereo partly drawn) the luciferase signal was 60 AU (inactive).
With O=c1c(O)c(-c2ccc(O)c(O)c2)oc2c(O)c(O)cc(O)c12 the luciferase signal was 48 AU (inactive).
In the case of CC[C@@]1(O)C[C@H](O[C@H]2C[C@H](N(C)C)[C@H](O)[C@H](C)O2)c2c(cc3c(c2O)C(=O)c2c(O)ccc(O)c2C3=O)[C@H]1C(=O)OC, the luciferase signal is reported as 32 AU (inactive).
In the case of Nc1ncn[nH]1, the luciferase signal is reported as 24 AU (inactive).
